From PubChem BioAssay (NCATS)
“And” between values parts separate entries of the source, which are not always exact repeats. Equal values may be shown once. Results filed as inconclusive are left out. A call without a number means that no potency is given here. Values without a mark were called inactive. The source made the active and inactive calls. Unless noted, calls follow the shape of the dose curve; as a rule, active = well fitted curve in the direction sought with a large enough effect; inconclusive = small, poorly fitted or top-dose-only effect, or another doubt; inactive = no such curve, though single readings can be large; an effect the other way counts as inactive or inconclusive.

What was measured:
[1] = molecular target: Cellular tumor antigen p53 (Homo sapiens) (UniProt P04637); test: Primary qHTS for small molecule compounds that upregulate eGFP-tagged delta133p53alpha (in N-terminal) cells. (AID 2060322); details: NCI-H358 eGFP-delta133p53alpha fluorescence, 24 h; activation: hits give high values; also: series mostly up to about 56 µM; nearly all actives have a fitted effect of over 75% in size
Summary of the method: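 NCI-H358 cells pre-induced 24 h with 10 ng/ml doxycycline to express N-terminal eGFP-delta133p53alpha, then dosed 24 h at 37C without doxycycline; fixed, Hoechst-stained, GFP intensity by laser scanning cytometry, normalized to DMSO (0%) and 57.5 uM 5-azacytidine (100%).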

[2] = molecular target: Cellular tumor antigen p53 (Homo sapiens) (UniProt P04637); test: Primary qHTS for small molecule compounds that upregulate eGFP-tagged delta133p53alpha (in C-terminal) cells. (AID 2060324)
Summary of the method: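 NCI-H358 cells pre-induced 24 h with 100 ng/ml doxycycline to express delta133p53alpha-eGFP, then dosed in doxycycline-free medium for 24 h at 37C. Fixed, Hoechst-stained; GFP intensity by laser scanning cytometry, normalized to DMSO wells.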

[3] = molecular target: Aldehyde dehydrogenase, mitochondrial (Homo sapiens) (UniProt P05091); test: qHTS for Inhibitors of the Aldehyde Dehydrogenase Family (ALDH2) Validation screens (AID 2061302; active = well fitted inhibition curve with a large enough effect; title and protocol of this record describe different tests)

Sequence of Cellular tumor antigen p53 (Homo sapiens) (P04637 whole entry, looked up): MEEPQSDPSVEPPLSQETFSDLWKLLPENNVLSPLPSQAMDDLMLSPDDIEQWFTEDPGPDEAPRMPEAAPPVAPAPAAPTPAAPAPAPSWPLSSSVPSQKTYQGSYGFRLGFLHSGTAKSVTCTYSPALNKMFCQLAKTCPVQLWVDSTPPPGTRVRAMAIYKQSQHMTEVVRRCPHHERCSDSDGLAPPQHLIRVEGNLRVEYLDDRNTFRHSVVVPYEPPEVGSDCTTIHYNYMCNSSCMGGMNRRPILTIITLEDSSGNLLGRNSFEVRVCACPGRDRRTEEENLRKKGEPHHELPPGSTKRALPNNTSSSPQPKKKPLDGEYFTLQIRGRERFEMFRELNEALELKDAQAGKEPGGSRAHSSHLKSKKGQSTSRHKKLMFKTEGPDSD

Structure (SMILES) | activation [1] | Potency [2] | Potency [3]
NNc1nncc2ccccc12 | 19.2% and 11.4% and 5.29% | inactive | –
O=c1oc(Cl)c(Cl)c2ccccc12 | 3% | inactive | –
N#C/C(=C\c1ccc(O)c(O)c1)C(=O)NCCc1ccccc1 | -26.1% | inactive | –
COc1ccccc1CN[C@@H]1CCCN[C@@H]1c1ccccc1 | -89.1% | inactive | inactive
O=C1N=C(O)CN1/N=C/c1ccc(-c2ccc([N+](=O)[O-])cc2)o1 | 5.02% and 6.04% | inactive | –
COc1cc2c(cc1OC)-c1cc(=Nc3c(C)cc(C)cc3C)n(C)c(=O)n1CC2 | -30.7% | inactive | inactive
OCc1cc(C(O)CNCCCCCCOCCCCc2ccccc2)ccc1O (centres undefined) | 13.4% and 3.4% | inactive | –
O=C(CCc1ccncc1)NNC(=O)N1Cc2ccccc2Oc2ccc(Cl)cc21 | -9.58% | inactive | inactive
